Experimental data as given in ChEMBL document CHEMBL1157539, “Thousands of chemical starting points for antimalarial lead identification” (Nature, 2010).

Key:
Assay type in all cases: functional
Plasmodium falciparum [1] = test: GSK_TCMDC: Inhibition of Plasmodium falciparum 3D7 in whole red blood cells, using parasite LDH activity as an index of growth. Test compounds present at 2uM
Plasmodium falciparum [2] = test: GSK_TCMDC: Inhibition of Plasmodium falciparum Dd2 in whole red blood cells, using parasite LDH activity as an index of growth. Test compounds present at 2uM
HepG2 = test: GSK_TCMDC: Percent inhibition of human HepG2 cell line. Test compounds present at 10uM.

Structure (SMILES) | Inhibition (Plasmodium falciparum [1]) | Inhibition (Plasmodium falciparum [2]) | Inhibition (HepG2)
C[C@@H](CC1CCCCC1)OC(=O)N(C)[C@H]1CCN(C#N)C1 | 84% | 62% | 4%
CCN(C)CCCn1c(N(C)C)nc2cc(-n3cnc4cc(-c5ccc(Cl)cc5)sc4c3=O)ccc21.O=C(O)C(F)(F)F | 80% | 12% | 83%
CC(NC(=O)c1ccc(O)c(-c2ccc(Cl)c(Cl)c2)c1)C(=O)NCCN1CCCC1 (stereo unspecified) | 99% | 9% | 0%
Nc1ncc(-c2cccc(F)c2)cc1-c1nc2cc(F)ccc2[nH]1.O=C(O)C(F)(F)F | 100% | 88% | 54%
COc1ccccc1CNc1ccnc(N2CC(Oc3ccc(F)cc3)C2)n1 | 97% | 95% | 2%
Cc1ccc(NC(=O)c2cccc(CN3CCCN(Cc4cccc(O)c4)CC3)c2)cc1.O=C(O)C(F)(F)F | 82% | 3% | 22%
CCc1c[nH]c2c(N3CCCC3=O)cc(C(=O)N[C@@H](Cc3ccccc3)[C@H](O)CNC(C)(C)CCCC(C)C)cc12.O=CO | 96% | 97% | 22%
